Data on seven compounds can be found in PubChem BioAssay (Tox21).

Molecules are shown by their SMILES. Records with an inconclusive call do not appear. Unmarked numbers belong to inactive results. The source made the active and inactive calls. Unless noted, calls come from the whole dose curve; as a rule, active = well fitted curve in the direction sought with a large enough effect in the repeat runs; inconclusive = weak or mixed curves; inactive = no such curve, though single readings can be large; an effect the other way counts as inactive or inconclusive.

Assay [1] can be described thus: qHTS assay to identify small molecule agonists of the vitamin D receptor (VDR) signaling pathway - cell viability counter screen (AID 743224). Note: series mostly up to about 63 µM; nearly all actives have a fitted effect of over 50% in size. Put shortly:
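Viability is measured in the same wells as the VDR-bla reporter assay: after 16 h compound treatment and 2 h substrate loading, CellTiter-Glo is added and luminescence read 30 min later.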

Assay [2] can be described thus: qHTS assay to identify small molecule antagonists of the vitamin D receptor (VDR) signaling pathway - cell viability counter screen (AID 743225). Note: nearly all actives have a fitted effect of over 50% in size. A digest of the protocol:
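HEK293T VDR-bla; cpd + 1a,25-(OH)2D3 3 nM final, 16 h 37C/5% CO2; B/G FRET substrate 2 h RT; then CellTiter-Glo 30 min RT, luminescence.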
A general note: qHTS replaces the single test concentration by a dilution series.

A short description of assay [3]: qHTS assay to identify small molecule agonists of the NFkB signaling pathway (AID 1159509; active = well fitted curve in the direction sought with a large enough effect in the signal ratio in the repeat runs, not every such curve was filed as active; the % refers to the signal ratio; note: series mostly up to about 61 µM). A digest of the protocol:
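NFkB-bla ME-180 cells carry a beta-lactamase reporter under an NF-kB response element. They were plated overnight, then exposed to compounds for 5 h at 37 C. Read-out is LiveBLAzer FRET after 1.5 hr at room temperature (405 nm excitation; 460/530 nm emission).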

The nature of assay [4]: qHTS assay to identify small molecule agonists of the NFkB signaling pathway - cell viability counter screen (AID 1159515; calls by dose curve; note: series mostly up to about 61 µM; nearly all actives have a fitted effect of over 55% in size). Put shortly:
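Multiplexed viability readout: after the 5 hr compound exposure and 1.5 hr FRET substrate step, CellTiter-Glo reagent went into the same NFkB-bla ME-180 wells; ATP luminescence was measured after 30 min at room temperature.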

Assay [5] in a line: qHTS assay to identify small molecule agonists of the endoplasmic reticulum stress response signaling pathway (AID 1159516; active = well fitted activation curve with a large enough effect in the signal ratio in the repeat runs, not every such curve was filed as active; the % refers to the signal ratio). Put shortly: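 Tox21 10K library screened in quantitative HTS format on ESRE-bla HeLa cells, a beta-lactamase reporter under ER stress response element control; 5 hr treatment, FRET read.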
Assay [6] is described as follows: qHTS assay to identify small molecule agonists of the endoplasmic reticulum stress response signaling pathway - cell viability counter screen (AID 1159517; calls by dose curve; note: series mostly up to about 61 µM; nearly all actives have a fitted effect of over 50% in size). A digest of the protocol: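 CellTiter-Glo was added to wells already read for beta-lactamase FRET, and luminescence was recorded 30 min later. Cells: ESRE-bla HeLa, 1,500 per well, compound exposure 5 hr at 37 C.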

A short description of assay [7]: qHTS assay to identify small molecule antagonists of the retinoid-related orphan receptor gamma (ROR-gamma) signaling pathway - cell viability counter screen (AID 1159520). Note: nearly all actives have a fitted effect of over 50% in size. A digest of the protocol:
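Tet-on ROR gamma CHO cells (1,000/well) were plated 4 hr, given compounds in DMSO for 2 hr at 37 C, then induced with 1 uM final doxycycline for 16 hr. Viability was read as ATP by CellTiter-Glo luminescence after 30 min.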

For assay [8], the target named is Nuclear receptor ROR-gamma (Homo sapiens) (UniProt P51449). Put plainly: qHTS assay to identify small molecule antagonists of the retinoid-related orphan receptor gamma (ROR-gamma) signaling pathway (AID 1159521). Put shortly: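 Cells were plated, rested 4 h at 37 C, exposed to compounds for 2 h, then given 1 uM final doxycycline hyclate to induce RORγ expression. After 16 h, ONE-Glo luminescence from the ROR response element reporter was measured.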

Assay [9] is described as follows: qHTS assay to identify small molecule agonists of the AP-1 signaling pathway - cell viability counter screen (AID 1159525; calls by dose curve; note: nearly all actives have a fitted effect of over 55% in size). Put shortly: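 ME-180 AP-1-bla, 2500 cells/well, Opti-MEM + 0.5% dialyzed FBS; overnight 37 °C; cpd 15-pt titration, 5 h 37 °C; CellTiter-Glo 30 min RT; luminescence read; normalised to TOAB and DMSO controls.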
Assay [10] in a line: qHTS assay to identify small molecule agonists of the AP-1 signaling pathway (AID 1159526; calls by dose curve).
Assay [11] has as its target Retinoic acid receptor RXR-alpha (Homo sapiens) (UniProt P19793). The assay is described as follows: qHTS assay to identify small molecule agonists of the RXR signaling pathway (AID 1159527; calls by dose curve; note: nearly all actives have a fitted effect of over 35% in size). A digest of the protocol: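 Cells plated at 2,000/well, rested 5 hr at 37 C, pin-dosed with DMSO compound solutions, incubated 16 hr, then loaded with B/G FRET substrate for 2 hr at RT before dual-emission fluorescence reading.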

The nature of assay [12]: qHTS assay to identify small molecule agonists of the RXR signaling pathway - cell viability counter screen (AID 1159529). A digest of the protocol: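 Steps: seed RXR-alpha-UAS-bla HEK 293T cells in assay medium containing 2% charcoal-stripped FBS; incubate 5 hr; add compounds in DMSO; incubate 16 hr at 37 C; after the bla read, add CellTiter-Glo and read luminescence at 30 min.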

Assay [13] in a line: qHTS assay to identify small molecule antagonists of the retinoid acid receptor (RAR) signaling pathway - cell viability counter screen (AID 1159551). Note: nearly all actives have a fitted effect of over 35% in size. A digest of the protocol: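 Cytotoxicity counter screen in C3RL4 cells: 6 h compound exposure with 1 uM retinol (final), viability from cellular ATP by luminescence.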
Assay [14] can be described thus: qHTS assay to identify small molecule antagonists of the retinoic acid receptor (RAR) signaling pathway (AID 1159552; note: nearly all actives have a fitted effect of over 50% in size). A digest of the protocol:
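Retinol at 1 uM final stimulated RARE-luciferase expression in C3RL4 cells exposed to test compounds for 6 hr at 37 C. Reduced luminescence, read 30 min after detection reagent, indicated pathway antagonism.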

Assay [15] is described as follows: qHTS assay to identify small molecule agonists of the retinoic acid receptor (RAR) signaling pathway (AID 1159553). A digest of the protocol: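 Agonist activity was scored in C3RL4 cells bearing a retinoic acid response element luciferase construct. Cells were treated with compounds for 6 hr at 37 C, and luciferase signal was measured as luminescence.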
The nature of assay [16]: qHTS assay to identify small molecule antagonists of the estrogen related receptor (ERR) signaling pathway from Tox21 library - cell viability counter screen (AID 1224834). Note: nearly all actives have a fitted effect of over 30% in size. Put shortly: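 Cytotoxicity of test substances is gauged in the same ERR cells used for the antagonist screen, after 17.5 h of compound treatment at 37 C, by CellTiter-Fluor fluorescence measured after 30 min.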

Assay [17] deals with Luciferin 4-monooxygenase (Photinus pyralis) (UniProt P08659). Put plainly: qHTS assay to identify small molecule inhibitors of firefly luciferase (AID 1224835). Note: nearly all actives have a fitted effect of over 25% in size. Note: potency is the fitted concentration of half-maximal effect. Put shortly: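 Quantitative HTS format; KM concentrations of both substrates. Purified P. pyralis FLuc activity quantified from luminescence images.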
Chain of Luciferin 4-monooxygenase (Photinus pyralis) (P08659 whole entry, looked up): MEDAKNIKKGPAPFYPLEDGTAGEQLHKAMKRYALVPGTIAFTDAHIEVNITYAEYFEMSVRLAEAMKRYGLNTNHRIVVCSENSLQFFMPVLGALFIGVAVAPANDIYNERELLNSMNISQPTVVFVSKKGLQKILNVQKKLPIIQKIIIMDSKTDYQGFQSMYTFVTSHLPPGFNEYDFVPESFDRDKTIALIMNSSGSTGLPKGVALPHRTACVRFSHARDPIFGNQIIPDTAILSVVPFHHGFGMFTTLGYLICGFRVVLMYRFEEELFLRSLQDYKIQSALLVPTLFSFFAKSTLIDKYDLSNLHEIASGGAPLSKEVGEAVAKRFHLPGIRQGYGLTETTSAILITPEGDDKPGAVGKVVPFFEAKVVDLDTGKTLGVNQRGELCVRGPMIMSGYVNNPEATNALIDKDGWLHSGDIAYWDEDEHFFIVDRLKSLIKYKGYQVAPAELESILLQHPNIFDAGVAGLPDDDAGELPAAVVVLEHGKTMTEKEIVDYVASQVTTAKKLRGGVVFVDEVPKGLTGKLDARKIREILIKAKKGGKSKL
Assay [18] is described as follows: qHTS assay to identify small molecule agonists of the constitutive androstane receptor (CAR) signaling pathway - cell viability counter screen (AID 1224836). Note: series mostly up to about 92 µM; nearly all actives have a fitted effect of over 45% in size. A digest of the protocol:
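Cells were seeded and incubated 4 hrs. Compounds were added across 15 concentrations together with PK11195 at 0.75 uM final. Plates were incubated 23 hrs at 37 C. CellTiter-Fluor was added and fluorescence measured.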

Assay [19] in a line: qHTS assay to identify small molecule antagonists of the constitutive androstane receptor (CAR) signaling pathway - cell viability counter screen (AID 1224837). Note: series mostly up to about 92 µM; nearly all actives have a fitted effect of over 45% in size. Put shortly: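 Multiplexed cytotoxicity read-out for the CAR antagonist screen: double-stable HepG2-CYP2B6-hCAR cells co-treated with 50 nM CITCO (final) and compound over 15 concentrations, incubated 23 hr, then assessed by CellTiter-Fluor fluorescence.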

The target of assay [20] is Nuclear receptor subfamily 1 group I member 3 (Homo sapiens) (UniProt Q14994). Put plainly: qHTS assay to identify small molecule antagonists of the constitutive androstane receptor (CAR) signaling pathway (AID 1224838). Note: nearly all actives have a fitted effect of over 40% in size. A digest of the protocol: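 Compounds were titrated across 15 concentrations onto HepG2 cells double-stably expressing hCAR and a CYP2B6-2.2kb reporter, together with 50 nM CITCO (final). After 24 h at 37 C, luciferase activity was measured by luminescence.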
Chain of Nuclear receptor subfamily 1 group I member 3 (Homo sapiens) (Q14994 whole entry, looked up): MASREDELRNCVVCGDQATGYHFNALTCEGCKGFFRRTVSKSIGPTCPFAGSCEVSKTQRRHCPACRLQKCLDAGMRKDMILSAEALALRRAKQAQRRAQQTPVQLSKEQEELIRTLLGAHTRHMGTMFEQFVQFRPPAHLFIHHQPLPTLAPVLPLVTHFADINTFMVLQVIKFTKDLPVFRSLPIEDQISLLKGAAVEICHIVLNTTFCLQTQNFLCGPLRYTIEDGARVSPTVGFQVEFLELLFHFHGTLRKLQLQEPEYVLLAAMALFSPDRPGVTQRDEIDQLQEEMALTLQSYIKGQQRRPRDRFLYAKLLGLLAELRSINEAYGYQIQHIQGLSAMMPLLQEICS

Chain of Retinoic acid receptor RXR-alpha (Homo sapiens) (P19793 whole entry, looked up): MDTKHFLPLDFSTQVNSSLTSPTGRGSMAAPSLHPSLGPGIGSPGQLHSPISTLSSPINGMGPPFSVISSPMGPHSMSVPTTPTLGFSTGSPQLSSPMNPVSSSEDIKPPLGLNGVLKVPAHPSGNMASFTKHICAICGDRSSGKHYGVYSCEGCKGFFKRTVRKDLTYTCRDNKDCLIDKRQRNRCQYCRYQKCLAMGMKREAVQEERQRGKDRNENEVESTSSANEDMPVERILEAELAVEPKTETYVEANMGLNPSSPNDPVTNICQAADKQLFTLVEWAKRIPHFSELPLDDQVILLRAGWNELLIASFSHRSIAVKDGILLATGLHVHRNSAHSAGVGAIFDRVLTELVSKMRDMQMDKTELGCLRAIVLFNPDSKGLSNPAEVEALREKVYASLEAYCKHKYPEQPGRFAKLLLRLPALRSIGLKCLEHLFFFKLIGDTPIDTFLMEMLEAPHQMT

Consider `CCCc1ccc(O)cc1`, for which the compound was classed as inactive in assay [1], in assay [2], in [3], in [4], in [5] and in assay [6]. Besides, the result in assay [7], in [8], in assay [9], in assay [10], in assay [12] and in assay [13] was inactive. The call in assay [14], in [16], in assay [18] and in assay [19] was inactive. The Potency entry in [11], in assay [15], in assay [17] and in assay [20] was “inactive” in each case.

As for `CCOCCOCC`, the compound was called inactive in [1], in assay [2], in assay [3], in assay [4], in assay [5] and in assay [6]. Besides, the outcome in [7], in assay [8], in assay [9], in [10], in [12] and in [13] was inactive. Also, the outcome in [14], in [16], in [18] and in assay [19] was inactive. For the same compound, the Potency result in assay [11], in [15], in assay [17] and in assay [20] was “inactive” in each case.

Take `CCCCCCCCCOC(=O)c1ccccc1C(=O)OCCCCCCCCC`: the call in [1], in assay [2], in assay [3], in assay [4], in assay [5] and in assay [6] was inactive. Besides, the compound was called inactive in [7], in assay [8], in assay [9], in assay [10], in assay [12] and in [13]. For the same compound, the compound was called inactive in [14], in [16], in [18] and in assay [19]. Further, the Potency result in [11], in [15], in [17] and in assay [20] was “inactive” each time.

In the case of `OC1OCCOC1O` (centres undefined), the compound was called inactive in assay [1], in assay [2], in assay [3], in [4], in [5] and in [6]. The result in assay [7], in assay [8], in assay [9], in assay [10], in assay [12] and in assay [13] was inactive. In addition, the compound was called inactive in [14], in assay [18] and in assay [19]. The Potency entry in assay [11], in assay [15], in [17] and in [20] was “inactive” each time.

In the case of `O=C1CCC(=O)N1Cl`, the outcome in assay [1], in assay [2], in assay [3], in assay [4], in assay [5] and in [6] was inactive. Also, the compound was classed as inactive in assay [7], in assay [8], in assay [9], in assay [10], in assay [12] and in [13]. Moreover, the compound was classed as inactive in assay [14], in assay [16], in [18] and in [19]. The Potency entry in assay [11], in assay [15], in assay [17] and in assay [20] was “inactive” throughout.

As for `CC(C)CCOC(=O)c1ccccc1`, the compound was called inactive in assay [1], in assay [2], in assay [3], in assay [4], in assay [5] and in assay [6]. For the same compound, the compound was classed as inactive in assay [7], in assay [8], in assay [9], in [10], in assay [12] and in assay [13]. Further, the compound was classed as inactive in assay [14], in assay [16], in [18] and in assay [19]. The Potency result in assay [11], in [15] and in assay [20] was “inactive” each time. In assay [17], the Potency was 71 µM (active).

On to `COc1ccc2c(c1)c1c3n2CCN(C)C3=NCC1`, for which the call in assay [1], in assay [2], in assay [3], in assay [4], in assay [5] and in assay [6] was inactive. Besides, the outcome in assay [7], in [8], in [9], in assay [10], in assay [12] and in [13] was inactive. The outcome in assay [14], in assay [16], in assay [18] and in assay [19] was inactive. For the same compound, the Potency entry in [11], in assay [15], in [17] and in [20] was “inactive” each time.
